Test results: ChEMBL document CHEMBL3988442, “University of Dundee, Small-Polar-MMV Screening Library” (2021)
Hit rate of the full screen: of about 53,000 compounds, about 900 (1.7%) showed an effect of 50% or more. Shown is part of a subset that was picked to be rich in strong results.

System: Mycobacterium tuberculosis
Experiment: Cornell - Phenotypic assay to identify agents that inhibit growth of Mycobacterium tuberculosis
Assay type: functional
Design: scale not given: direction of the effect not stated beside the values
Settings: 10 mM as filed; unlikely as a test dose

SMILES	Percent Effect [%]
COc1cccc(CN2CCC(c3nn(CCN)c4nccnc34)C2)c1 (centres undefined)	-33.21
CCC(C(=O)NCCc1nc(C)cc(C(F)(F)F)n1)n1cccn1 (centres undefined)	-40.59
Cc1noc(C(C)Nc2ccc(N3CCOCC3)cc2C)n1 (centres undefined)	61.87
Fc1cccc(N2CCCC3(CN(Cc4ccccn4)CCO3)C2)c1.O=C(O)C(F)(F)F.O=C(O)C(F)(F)F.O=C(O)C(F)(F)F (centres undefined)	43.65
Cc1nc(CNC(=O)c2cc(Cn3ccnc3C(C)C)[nH]n2)sc1C	-7.755
CC(c1nc(C(C)(C)C)no1)N1CCN(C(=O)CN2CCOCC2)CC1 (centres undefined)	8.353
CC1(C)OC(=O)N(CC(=O)N2CCC(c3ccccc3Cl)C2)C1=O (centres undefined)	25.58
CS(=O)(=O)NC[C@H]1OC[C@H]2CN(CCc3ccccc3)CC[C@H]21.O=C(O)C(F)(F)F	1.676
CN1CCO[C@H]2CN(C(=O)c3ccoc3)C[C@H]21.O=C(O)C(F)(F)F	6.414
CC(C)(C)n1ncc2c(=O)[nH]c(N3CC(O)C3)nc21	-9.536
CCOc1ccc(C(C)Nc2ncnc3c2CCNC3)cc1OCC (centres undefined)	51.31
O=c1[nH]c2c(-c3ccccn3)nsc2c(=O)n1CC1CCCO1 (centres undefined)	-0.9245
Cc1cccnc1CN(C)C(C(=O)O)c1ccc(C(C)(C)C#N)cc1 (centres undefined)	37.7
O=C(NC1CC1)[C@H]1CN(Cc2ccccc2)C[C@@H]1C(=O)c1ccccc1	30.86
Cc1cnn(C2CN(Cc3nc(C(C)(C)C)no3)C2)c1	-9.455
CC(=O)Nc1cc(C2CC2)nn1-c1nc(C)c(C)c(=O)[nH]1	-29.54
COC(=O)[C@H](CC(C)C)NC(=O)c1snnc1-c1ccc(OC)cc1	25.36
Cc1noc([C@H]2C[C@H]3OCC[C@H]3N(Cc3ccc4c(c3)OCO4)C2)n1.O=C(O)C(F)(F)F	10.54
Cc1nonc1CNC(=O)C(C)Oc1ccccc1F (centres undefined)	47.11
CCS(=O)(=O)N1CC(c2nc(-c3cccs3)no2)C1	8.063
CS(=O)(=O)N[C@@H]1CN(C(=O)c2cnccn2)[C@@H]2CCCO[C@@H]21	-34.02
O=C(O)C(F)(F)F.c1cncc(-c2ccc3c(c2)C2(CC3)CCN(c3nncs3)CC2)c1	85.45

SMILES	Percent Effect [%]
CN(C)CCN1CC(C(=O)N(C)Cc2cc3cc(F)ccc3[nH]2)CC1=O (centres undefined)	29.76
Cc1nc2sccn2c1CNC1(c2ccccc2F)CCCC1.O=C(O)CC(O)(CC(=O)O)C(=O)O	21.81
CCC(NC(=O)Nc1ccc(OC)c(C)c1)c1noc(C)n1 (centres undefined)	-4.83
O=C(Nc1ccccc1)[C@H]1C[C@@H]2CN(Cc3cccnc3)C[C@H]1O2	15.91
Cn1ncc2c(N3CCN(CCO)CC3)nc(C3CCCC3)nc21	32.14
CC(C)N(C)Cc1n[nH]c2c1CCN(C(=O)c1ccc[nH]1)C2.O=C(O)C(F)(F)F	-20.42
Cc1cnn(CCNCc2nnc(C3CC3)o2)c1	-12.52
N#Cc1cccc(NC2CC(=O)N(C3Cc4ccccc4C3)C2)n1 (centres undefined)	53.28
CCN(Cc1ccccc1)S(=O)(=O)C1CCS(=O)(=O)CC1	11.98
CN1CCCN(CC(CC(=O)Nc2ccc(Cl)cc2)C(=O)O)CC1 (centres undefined)	27.51
Cc1cc2c(cc1Cl)C=CC1(CCN(CC(=O)N3CCOCC3)CC1)O2	-15.66
O=C(NCc1ccco1)[C@H]1C[C@@H]2CCN(c3ncccn3)C[C@H]2O1.O=C(O)C(F)(F)F	33.78
CCc1ccc2c(C3CN(C(C)=O)C3)ncn2c1	27.54
Cc1csc(C2(NCc3csc(C4CC4)n3)CCCC2)n1	19.76
COc1cc(CC2CC(C(N)=O)=NO2)cc2c1OCO2 (centres undefined)	13.11
CC(C)c1cc(C(=O)N2CCN(c3ccc(F)c(Cl)c3)CC2)n(C)n1	54.92
CC(NC(=O)OC(C)(C)C)c1nnc(S(=O)(=O)Cc2ccccc2Cl)o1 (centres undefined)	105.8
Cc1cc(-c2cnc(NC3CCCC3)nc2-c2ccoc2)on1	81.21
COCCNC(=O)c1sc2ccccc2c1C1CCC(CN)CC1.Cl (centres undefined)	-3.556
CC(=O)N1CCC(c2ncc(C(=O)Nc3ccc(F)cc3)c(C)n2)CC1	4.765
CCOC(=O)Cn1ccc(NC(=O)Cc2ccccc2F)n1	99.82
COCCN1CC2(CCN(Cc3ccco3)CC2)c2ccccc21	57.89

SMILES	Percent Effect [%]
COc1ccc2c(c1)C(=O)N(C)C1(CCN(C(=O)OC(C)(C)C)CC1)N2	105.8
Cc1c(C(=O)NC(C)C(C)C)nnn1-c1cccc2c1CCN(C)C2 (centres undefined)	4.546
CN(C)c1nccc(C2CCN(c3ncccn3)CC2)n1	38.24
CCCn1ncc(-c2ccnc(NC3CCCc4ccccc43)n2)c1C (centres undefined)	50.48
Cc1noc(C(C)C)c1C(=O)NS(=O)(=O)c1ccc(Cl)cc1	78.7
COc1ccc(CC(=O)NCCCc2nnc3nc(C)cc(C)n23)cc1	-52.99
CO[C@@H]1CC[C@H]2[C@H]1OCCN2C(=O)COc1ccc(F)cc1	15.86
CN1C(=O)C2(CC(=O)Nc3[nH]ncc32)c2cc(Cl)ccc21 (centres undefined)	9.602
COc1ccc2nnc(C(=O)NC3CCCC3)nc2c1	60.2
Cn1cccc1C(=O)N1CC2(CCN(C(=O)c3cccnc3)C2)C1.O=C(O)C(F)(F)F	-3.792
Cc1ccc(CN2CCc3onc(C(=O)NCCN(C)C)c3C2)o1.O=C(O)C(F)(F)F.O=C(O)C(F)(F)F	6.093
CN(C)C(=O)c1cn2cc(-c3ccccc3Cl)n(CC3CC3)c(=O)c2n1	8.491
CN1CCN(c2nsc(-c3cccnc3)c2C#N)CC1	-23.91
CCCc1nnc2sc(CC3CN(Cc4ccccc4)CCO3)nn12 (centres undefined)	22.38
CN(C)c1nccc(NCc2cc(-c3ccco3)n[nH]2)n1	37.45
COc1ccc(N2CCN(C(=O)COc3c(C)occc3=O)CC2)cc1	55.27
CCOc1c(Cl)cccc1NCc1cc(C)on1	15.54
Cn1cccc1C(=O)N1CCC2(CC1)CN(S(C)(=O)=O)c1ccccc12	9.432
Cc1cc(C)n(C2CN(c3ncnc4[nH]ccc34)C2)n1	-54.22
NC(=O)C1CCN(C(=O)NCc2ccc(-c3ccn[nH]3)cc2)CC1	-27.61
